Source: PubChem (National Center for Advancing Translational Sciences (NCATS))
Sampled rows, rich in hits. Any-hit rate of the full collection: about 8.3%.
Giardia kill = Small Molecules that selectively kill Giardia lamblia: qHTS; Giardia lamblia trophozoite viability; activity change, % at 7.66 µM, hits read low; hit rate 0.15% among 340,000; in the data active = activity change below about -80%; inconclusive = between about -30% and that limit;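 also: parasites exposed to compound for two days anaerobically before the ATP read; % is scaled to controls: 0 for no effect and ±100 for the full control effect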
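Viability, read as ATP luminescence: trophozoites at 100 cells/well, compound added, 48 hrs anaerobic at 37 deg C, then 15-30 min room-temperature development before reading.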
RORgamma inh = qHTS for inhibitors of ROR gamma transcriptional activity; Nuclear receptor ROR-gamma (Mus musculus), P51450; Drosophila S2 Gal4-RORgamma UAS-luciferase reporter, 20 h; Potency, µM (top dose mostly 53.6 µM), for the others: top-dose activity change, negative = inhibition, actives largely listed as inhibitors; hit rate 5.4% among 310,000; AID 2551, 2010; also: potency is read from the fitted curve at half-maximal effect; % is scaled to controls: 0 for no effect and ±100 for the full control effect; nearly all actives have a fitted effect of over 60% in size
Target sequence (P51450 whole entry, looked up, the tested form may be a part): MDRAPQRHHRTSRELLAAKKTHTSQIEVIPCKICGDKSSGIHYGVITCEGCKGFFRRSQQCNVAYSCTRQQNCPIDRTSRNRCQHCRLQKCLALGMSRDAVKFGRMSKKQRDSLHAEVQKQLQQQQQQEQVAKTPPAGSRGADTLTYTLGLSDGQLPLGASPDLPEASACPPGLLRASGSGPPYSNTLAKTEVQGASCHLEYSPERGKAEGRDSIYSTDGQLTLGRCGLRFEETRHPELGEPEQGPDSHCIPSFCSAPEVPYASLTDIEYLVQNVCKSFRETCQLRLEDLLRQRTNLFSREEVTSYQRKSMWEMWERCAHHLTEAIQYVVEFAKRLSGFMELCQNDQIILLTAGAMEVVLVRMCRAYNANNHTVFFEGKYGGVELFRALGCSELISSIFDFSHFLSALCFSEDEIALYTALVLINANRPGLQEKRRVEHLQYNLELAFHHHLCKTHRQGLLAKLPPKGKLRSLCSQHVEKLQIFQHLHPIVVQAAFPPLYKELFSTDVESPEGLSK
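ROR gamma transcriptional activity was tracked as Gal4-UAS luciferase output in stably transfected Drosophila Schneider cells, with compound added 1 hr before 700 uM copper sulfate induction and a 20 hr ambient-temperature incubation.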
MCF10A rereplic = A quantitative high throughput screen for small molecules that induce DNA re-replication in MCF 10a normal breast cells; MCF 10A DNA re-replication, Hoechst nuclear intensity, 48 h; Potency, µM (titrated, usually from 46.1 µM), for inactives: at the highest dose activity, positive = re-replication, actives largely listed as activators; hit rate 2.9% among 350,000; AID 624296, 2012; also: potency is read from the fitted curve at half-maximal effect; % of control where 0% means no effect; nearly all actives have a fitted effect of over 50% in size
SW480 rereplic = A quantitative high throughput screen for small molecules that induce DNA re-replication in SW480 colon adenocarcinoma cells. Potency, µM (titrated, usually from 46.1 µM), inactives show at the top dose re-replication activation, usual class: activators. AID 624297, 2012. hit rate 1.8% among 340,000. SW480 DNA re-replication, Hoechst DNA content imaging, 48 h; also: potency is read from the fitted curve at half-maximal effect; % of control where 0% means no effect; nearly all actives have a fitted effect of over 55% in size
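Image-based DNA-content assay: after two days of treatment, nuclei were labelled with the DNA dye Hoechst and imaged, and hits were compounds raising the count of nuclei showing high fluorescence intensity.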
BCR signal inh = qHTS Assay to Find Inhibitors of Chronic Active B-Cell Receptor Signaling. ABC-DLBCL IkBa-CBG/CBR reporter, luminescence ratio, 4 h. Potency, µM (titrated, usually from 46.1 µM), inactives show at the highest dose activity change, negative = inhibition, actives largely listed as inhibitors. hit rate 0.05% among 340,000. AID 493014, 2011; active = well fitted inhibition curve with a large enough effect in the signal ratio, with a control signal flat, not every such curve was filed as active; inconclusive = small, poorly fitted or top-dose-only effect, or effect the other way, or a change in a side signal; the % refers to the signal ratio;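 also: potency is read from the fitted curve at half-maximal effect; plate controls were basal doxycycline-induced cells for no effect and cells given 10 µM MG132 for full effect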
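Cell line TMD8 (human ABC DLBCL), stably expressing tet-inducible CBG68-IkBa fusion and CBR; IMDM/0.5% FBS; cpd up to 46 uM; dox induction, 4 h, 37C/5% CO2; dual luminescence; green/red ratio; MG132 control.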
VP16 counter = VP16 counterscreen qHTS for inhibitors of ROR gamma transcriptional activity; Drosophila S2 Gal4-VP16 UAS-luciferase, luminescence, 20 h; Potency, µM (top dose mostly 53.6 µM), inactives show at the highest dose activity, negative = inhibition, usual class: inhibitors; hit rate 3.5% among 310,000; AID 2546, 2010;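 also: Gal4-VP16 expression switched on by copper sulfate through the metallothionein promoter; potency is read from the fitted curve at half-maximal effect; % is scaled to controls: 0 for no effect and ±100 for the full control effect; nearly all actives have a fitted effect of over 50% in size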
The depositor's hits bear a star; ? = inconclusive; · = not tested or not shown; [ ] = dose if it differs, or a comment. Unless noted, calls follow the shape of the dose curve; as a rule, active = well fitted curve in the direction sought with a large enough effect; inconclusive = small, poorly fitted or top-dose-only effect, or another doubt; inactive = no such curve, though single readings can be large; an effect the other way counts as inactive or inconclusive.

SMILES | Giardia kill | RORgamma inh | MCF10A rereplic | SW480 rereplic | BCR signal inh | VP16 counter
O=C(N/N=C/c1ccc(O)cc1)c1cc(-c2ccccc2)nc2ccccc12 | -20 | -21% | ? | 23% | ? | 28%
CC(Nc1ncnc2sccc12)c1ccccc1 (configuration not stated) | 2 | ? | 7% | -3% | 1% | 1.4µM*
COC(=O)C1=C(C)NC(=O)NC1c1ccc(-c2ccc(F)cc2)o1 (configuration not stated) | 8 | -5% | -2% | -8% | -3% | 1%
O=C1c2ccccc2C(=O)C1C1=Nc2ccccc2NC(c2ccccc2)C1 (configuration not stated) | · | -4% | · | · | ? | -4%
Cc1ccc(S(=O)(=O)N2CCN(C(=O)CN3C(=O)NC(C)(c4ccc5ccccc5c4)C3=O)CC2)cc1 (configuration not stated) | -4 | · | -2% | -7% | · | ·
O=C1OC(O)C(C(Cl)Cl)=C1Cl (configuration not stated) | · | 2.2µM* | · | · | · | 2.8µM*
CCN1C(=O)/C(=C/c2ccc(OCc3ccc(C(=O)O)cc3)c(Cl)c2)NC1=S | 10 | 2% | ? | -6% | ? | -9%
Cc1ccc(-n2ncc3c(NNC(=O)c4ccco4)ncnc32)c(C)c1 | 14 | 11µM* | 1% | 3% | -6% | ?
O=C(CS(=O)(=O)Cc1ccccc1)N1CCN(c2ccccc2F)CC1 | -2 | -6% | 9% | -4% | 6% | -2%
C=C1C(=O)O[C@@H]2C[C@@H](C)[C@@H]3C=CC(=O)[C@@]3(C)[C@@H](OC(C)=O)[C@H]12 | -25 | 1.3µM* | 1.2µM* | ? | ? | 1.3µM*
O=C(Nc1cccc(Br)c1)c1ccc2c(c1)SC1=NS(=O)(=O)CCN12 | 11 | · | 2% | -5% | -1% | ·
O=S(=O)(NCCC1=CCCCC1)c1c(Cl)cccc1Cl | -1 | · | ? | -5% | ? | ·
Cc1cccc(N2C(=O)c3cccc4c(N)ccc(c34)C2=O)c1 | -2 | 0% | ? | 8.2µM* | -9% | -19%
Cc1sc2ncnc(N3CCN(S(=O)(=O)c4ccc(F)cc4)CC3)c2c1C | 5 | -40% | 17% | -3% | -3% | 22µM*
Cc1ccc(S(=O)(=O)CC2CSc3nc4ccccc4n32)cc1 (configuration not stated) | -9 | ? | 0% | -9% | 10% | 1.1µM*
C[C@@H](c1ccccc1)N1C(=O)[C@H]2[C@H]3[C@H](O)[C@H](O)C/C(=N/OC[C@@H](O)COCc4ccco4)[C@H]3CC[C@@H]2C1=O | · | 1%[10 µM] | · | · | · | 2%[10 µM]
CCOc1ccc(S(=O)(=O)NCCC(=O)N(C)Cc2cccs2)cc1 | 1 | · | -7% | -7% | -5% | ·
COc1ccccc1CNC(=O)c1ccccc1OC | 12 | 36% | 9.2µM* | -12% | ? | -4%
CCOCCCNc1ncnc2c1[nH]c1ccccc12 | 8 | 15% | 4% | 3% | 22% | ?
Cn1c(=S)n(/N=C/c2ccc3c(c2)OCO3)c2ccccc21 | -8 | 11µM* | 4% | -1% | 0% | 21%
COC(c1ccccc1)(c1ccccc1)C(Oc1nccc(C)n1)C(=O)O (configuration not stated) | -2 | 12%[1.91 µM] | 8% | 2% | 10% | 5%
O=C(Nc1c(Cl)cc([N+](=O)[O-])cc1Cl)c1cc(Cl)cc(Cl)c1O | 11 | · | · | · | · | ·
CCCCC(=O)NNC(=S)NC(=O)c1cccc([N+](=O)[O-])c1 | -3 | 1µM* | -1% | 2% | 8% | 0.89µM*
Cc1ccccc1N=Nc1c(C)[nH]n(-c2ccccc2)c1=O | 6 | -14% | 1% | 0% | -3% | -9%
CCOC(=O)c1cc2c(=O)n3ccccc3nc2n(C)c1=NC(=O)c1cc2ccccc2o1 | · | · | · | · | 0% | ·
SMILES | Giardia kill | RORgamma inh | MCF10A rereplic | SW480 rereplic | BCR signal inh | VP16 counter
CC1CCCN(C(=O)COC(=O)CNC(=O)c2sc3ccccc3c2Cl)C1 (configuration not stated) | 9 | · | 2% | -8% | 1% | ·
COc1ccc(-c2cn3nc(N4CCCC(C(=O)Nc5cccc(OC)c5)C4)sc3n2)cc1 (configuration not stated) | · | · | · | · | 3% | ·
CCCNC(=O)c1ccccc1NC(=O)c1cccc(-n2cnnn2)c1 | -5 | · | -6% | -10% | -8% | ·
CN1CCN(C(=O)c2ccc(CNS(=O)(=O)c3ccc(F)c(Cl)c3)cc2)CC1 | 23 | -11% | -1% | -8% | 10% | -1%
CCn1c(SCC(=O)Nc2ccc(-c3nc4ccc(C)cc4s3)cc2)nnc1-c1ccccc1 | · | 11µM* | 2% | 18% | ? | 18µM*
Cc1occc1C(=O)N/N=C/c1c[nH]c2ccccc12 | -7 | ? | -2% | -5% | ? | -24%
Cc1ccc2c(c1)C(c1ccccc1)N(C(=O)CC(C)C)CC(=O)N2 (configuration not stated) | 5 | 12% | -6% | -5% | 1% | 5%
O=C(/C=C/c1ccccc1)/C=C/c1ccccc1 | -26 | ? | 3.3µM* | 21µM* | ? | ?
COc1ccc(NC(=O)CNc2cccc(S(=O)(=O)N3CCCCCC3)c2)c([N+](=O)[O-])c1 | 0 | · | 9% | 11% | 3% | ·
Cc1ccc(S(=O)(=O)N2CCC(=O)N(C(COCc3ccc(C(F)(F)F)cc3)Cc3ccccc3)CC2)cc1 (configuration not stated) | 9 | 22% | 3.7µM* | 25% | ? | 2%
Cc1ccc(-c2nnc(SCC(=O)NC3CC3)o2)cc1 | 7 | -33% | -5% | -14% | 7% | ?
CC(C)(C)c1cnnn1-c1ccc(C(=O)CCl)cc1 | -4 | ? | 16µM* | ? | ? | ?
COCCn1c(=O)c(-c2cc(F)cc(F)c2)nc2cnc(Oc3cccc(Cl)c3)nc21 | · | 30% | · | · | · | 7%
O=C1c2ccccc2C(=O)c2c1ncn2-c1ccccc1 | -6 | 11µM* | ? | 16µM* | -2% | ?
Cn1c(-c2ccc(-c3ccccc3)cc2)c[nH]c1=S | -4 | 0.79µM* | -2% | -4% | ? | 2.2µM*
O=C1c2c(O)ccc([N+](=O)[O-])c2C(=O)c2c([N+](=O)[O-])ccc(O)c21 | · | 6.3µM* | · | · | · | 11µM*
Cc1onc(-c2ccccc2)c1C(=O)N/N=C/C(Br)=C/c1ccccc1 | -5 | 7% | ? | 0.23µM* | ? | ?
